PNC assembly inh: High Content Assay for Compounds that inhibit the Assembly of the Perinucleolar Compartment | PC3M PTB-GFP, PNC prevalence imaging, 16 h; hits give low values | activity change (PNC), negative = inhibition, % at 10 µM | actives 3.1% (n = 140,000);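 active = readout at or below -70, meaning at least 70% loss of cells showing the perinucleolar compartment, a nuclear body marking cancer cells; inconclusive = readout between -30 and a set limit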;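 note: plate controls were DMSO wells for no effect and camptothecin positive control wells for full effect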
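Compounds are pinned in duplicate onto adhered PC3M cells stably expressing GFP-tagged PTB and incubated 16 h at 37 C. Cells are then fixed, nuclei stained with Hoechst, and PNC-positive cells counted.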
IMPase Li cell: qHTS Assay for Identifying the Cell-Membrane Permeable IMPase Inhibitors: Potentiation with Lithium; CHO-M1 cells, IP1 TR-FRET (IP-One), carbachol + lithium; Potency, µM (top dose mostly 59.4 µM), for the others: at the top dose activity, negative = IMPase inhibition, usual class: inhibitors; actives 0.35% (n = 210,000); AID 1457, 2008; active = well fitted curve in the direction sought with a large enough effect; inconclusive = small, poorly fitted or top-dose-only effect, or another doubt; inactive = no such curve, though single readings can be large; an effect the other way counts as inactive or inconclusive;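 note: IP1 builds up when IMPase is blocked and the TR-FRET signal falls; potency is the fitted concentration of half-maximal effect; plate controls were basal vehicle for no effect and high inhibitor control for full effect; nearly all actives have a fitted effect of over 50% in size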
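Readout is a homogeneous TR-FRET IP1 immunoassay (Ex 320, Em 665 and 620), where raised cytosolic IP1 lowers signal. Cells were CHO-M1 treated 30 min at 37C with test compounds plus a little lithium; AC50 values came from Hill-equation fitting.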
IMPase inh: qHTS Assay for Identifying the Cell-Membrane Permeable IMPase Inhibitors; Inositol monophosphatase 1 (Rattus norvegicus), P97697; CHO-M1 cells, IP1 accumulation, HTRF TR-FRET ratio; inhibition (IP1 accumulation), % at 46.1 µM; 120,000 tested, under 10 active; AID 901, 2007; active = well fitted curve in the direction sought with a large enough effect in the signal ratio, not every such curve was filed as active; inconclusive = small, poorly fitted or top-dose-only effect, or a change in a side signal; inactive = no such curve, though single readings can be large or run the other way; the % refers to the signal ratio;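 note: cells stimulated with carbachol in lithium chloride buffer; plate controls were DMSO basal wells for no effect and reference inhibitor wells for full effect; higher means more IMPase inhibition seen as more IP1 and lower FRET ratio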
Target sequence (P97697 whole entry, looked up): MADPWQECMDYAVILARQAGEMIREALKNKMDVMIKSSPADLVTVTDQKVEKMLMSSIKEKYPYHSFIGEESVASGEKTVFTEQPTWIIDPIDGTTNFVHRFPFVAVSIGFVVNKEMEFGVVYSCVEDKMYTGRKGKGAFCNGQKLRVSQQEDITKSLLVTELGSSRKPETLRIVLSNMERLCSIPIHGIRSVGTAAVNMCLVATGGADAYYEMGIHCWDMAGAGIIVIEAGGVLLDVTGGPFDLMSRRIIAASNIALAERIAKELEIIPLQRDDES
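CHO-M1 cells (CHO stably expressing M1 receptor), compound up to 46 uM final, stimulated with carbachol (50 uM as added) in buffer with 50mM LiCl, pH 7.4, 30 min at 37C. Cytosolic IP1 read by TR-FRET; AC50 from Hill fits.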
ALDH1A1 block: qHTS Assay for Inhibitors of Aldehyde Dehydrogenase 1 (ALDH1A1). Purified ALDH1A1, NADH fluorescence, propionaldehyde substrate. Potency, µM (highest dose often 75.3 µM), for inactives: at the highest dose activity, negative = inhibition, hits mostly inhibitors. actives 7.3% (n = 220,000). AID 1030, 2008;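 note: potency is the fitted concentration of half-maximal effect; plate controls were no enzyme wells and a reference inhibitor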
ALOX12 inhib: qHTS Assay for Inhibitors of 12-hLO (12-human lipoxygenase) | Polyunsaturated fatty acid lipoxygenase ALOX12 (Homo sapiens), P18054 | purified 12-hLO, xylenol orange hydroperoxide absorbance | Potency, µM (series often up to 57.1 µM), without a hit: at the top dose activity change, negative = inhibition, hits mostly inhibitors | actives 0.12% (n = 150,000); active = well fitted curve in the direction sought with a large enough effect; inconclusive = small, poorly fitted or top-dose-only effect, or another doubt; inactive = no such curve, though single readings can be large; an effect the other way counts as inactive or inconclusive; note: potency is the fitted concentration of half-maximal effect; nearly all actives have a fitted effect of over 55% in size
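150 nM 12hLO, 25 mM Hepes pH 7.0 + 0.01% Triton X-100; cpd preinc 15 min RT; 40 uM arachidonic acid, 30 min RT; Fe-XO 30 min; A573/A405 ratio as read-out.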
HPGD inh: qHTS Assay for Inhibitors of HPGD (15-Hydroxyprostaglandin Dehydrogenase). actives 4.3% (n = 150,000). purified HPGD, NADH fluorescence kinetic, PGE2 substrate. Potency, µM, for inactives: top-dose activity change, negative = inhibition, hits mostly inhibitors; note: potency is the fitted concentration of half-maximal effect
Target sequence (P15428 whole entry, looked up): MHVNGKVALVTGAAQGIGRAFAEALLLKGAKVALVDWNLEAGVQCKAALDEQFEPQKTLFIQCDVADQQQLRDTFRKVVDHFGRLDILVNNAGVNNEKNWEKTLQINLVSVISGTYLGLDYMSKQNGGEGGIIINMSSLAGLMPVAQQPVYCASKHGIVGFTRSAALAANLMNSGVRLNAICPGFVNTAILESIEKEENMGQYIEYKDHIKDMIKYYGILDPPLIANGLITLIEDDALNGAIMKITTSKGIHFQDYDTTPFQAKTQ
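NADH formation kinetics: reaction with 30 uM PGE2 and 1 mM NAD+ (final), 20 nM enzyme, Tris-HCl pH 8 with Tween 20, after 15 min compound preincubation at room temperature. Fluorescence change, last versus first of five reads.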
Numbers without * were called inactive; ? = inconclusive; · = no result given; [ ] = another dose, or the depositor's remark. This is a sample that favours compounds with a hit; in the whole collection about 11% have one here. Unless noted, calls come from the whole dose curve; as a rule, active = well fitted inhibition curve with a large enough effect (not every such curve was filed as active); inconclusive = small, poorly fitted or top-dose-only effect, or another doubt; inactive = no such curve, though single readings can be large or run the other way. Unless noted, % is set by controls: 0 for no effect and ±100 for the full control effect.

SMILES	PNC assembly inh	IMPase Li cell	IMPase inh	ALDH1A1 block	ALOX12 inhib	HPGD inh
Nc1nc(-c2cccc(NS(=O)(=O)c3ccccc3)c2)cs1	11	14%	4	7.9µM*	-15%	11µM*
O=P(O)(O)O[C@@H]1[C@H](O)[C@H](O)[C@@H](OP(=O)(O)O)[C@H](OP(=O)(O)O)[C@H]1O	·	-7%	·	2%	-2%[0.00818 µM]	0%
N#Cc1ccc(CN2CCC3(CCNCC3)CC2)cc1	·	20%	·	-6%	4%	-3%
Nc1nc(CC(=O)O)cs1	·	3%	·	-14%	2%	-6%
C/C=C\C[C@@H](C)[C@@H](O)[C@H]1C(=O)N[C@@H](CC)C(=O)N(C)CC(=O)N(C)[C@@H](CC(C)C)C(=O)N[C@@H](C(C)C)C(=O)N(C)[C@@H](CC(C)C)C(=O)N[C@@H](C)C(=O)N[C@H](C)C(=O)N(C)[C@@H](CC(C)C)C(=O)N(C)[C@@H](CC(C)C)C(=O)N(C)[C@@H](C(C)C)C(=O)N1C	·	7%	4	0%	-1%	-15%
CCn1c(-c2csc(C(C)C)c2)n[nH]c1=S	-11	14%	·	16µM*	-3%	?
Cc1ccc(NC(=O)Cn2cc(C(=O)c3cccs3)c3ccccc32)cc1C	·	·	2	·	·	·
COc1ccc(Nc2nc(N)nc(CSc3nc(C)cc(C)n3)n2)cc1	·	22%	·	1%	·	·
O=C(NN1C(=O)C2C3C=CC(C3)[C@H]2C1=O)c1cccnc1 (stereo partly specified)	-98*	-8%	3	11%	-4%	-7%
CC1(C)CC(=O)C(C2(O)C(=O)N(Cc3ccccc3)c3ccccc32)CO1 (stereo unspecified)	50	11%[38.3 µM]	-3	0.032µM*	0%	-7%
COc1ccccc1CNc1cc(-c2c(C)noc2C)ncn1	·	12%	·	8%	·	·
CCOCCCNS(=O)(=O)c1ccc2c(c1)CCN2C(=O)CC	-110*	24%[38.3 µM]	8	-6%	0%	-1%
Cc1cccc(N(CC(=O)NCc2ccccc2)S(C)(=O)=O)c1C	·	·	-2	·	·	·
CC1CCCN(c2cc(N(C)CCO)c([N+](=O)[O-])c3nonc23)C1 (stereo unspecified)	·	0%	·	?	·	·
O=[N+]([O-])c1ccc(NC(=S)N2CCc3ccccc3C2)cc1	29	11%	·	?	3%	-6%
CCOC(=O)c1c(NC(=O)C[n+]2ccc(Cc3ccccc3)cc2)sc(C)c1C	·	12%	·	0.71µM*	·	·
CCCn1c(C)cc(C(=O)COc2ncnc3sccc23)c1C	1	5%[38.3 µM]	0	-2%	-5%	-15%
CCCCCCN	·	7%	·	-3%	-5%	-9%
COc1ccc(C(C#N)c2ccc(Cl)nn2)cc1 (stereo unspecified)	·	2%	·	?	·	·
O=[N+]([O-])c1cccc(CSc2ncnc3ccccc23)c1	·	29%	·	22µM*	·	·
O=C(c1ccc(S(=O)(=O)N2CCCCCC2)cc1)N1CCN(c2ccccn2)CC1	22	10%	11	13µM*	6%	-18%
S=c1[nH]nc(-c2ccco2)n1/N=C/c1cccc(Cl)c1Cl	46	-10%	·	-4%	-4%	2µM*
CC(=O)[C@H]1CC[C@@H]2[C@H]3CC=C4C[C@@H](O)CC[C@]4(C)[C@H]3CC[C@]12C	·	7%	5[20.6 µM]	-3%[20.9 µM]	-2%[25.6 µM]	-3%
O=C(CSc1ncnc2c1oc1ccccc12)Nc1ccccc1C(F)(F)F	7	5.6µM*	?	-8%	-2%	?
Cc1ccc(C2C(C#N)=C(N)SC(N)=C2C#N)cc1	-26	?	?	22µM*	?	-16%
Cc1sc2ncnc(SCc3ccc(C(=O)O)cc3)c2c1C	·	3%	·	40µM*	·	·

Screens as filed in PubChem.
